# Among all 48,000 compounds or so, about 13,000 (27%) showed an effect of 50% or more. Some of the results follow.
# Tested on: Wolbachia pipientis
# Test: Anti-Wolbachia Cell-Based Screen
# Assay type: functional
# Set-up: scale not given: in the data most compounds retested in dose-response had high values
# Conditions: 5 µM
row,Structure (SMILES),Percent Effect
1,Cc1nn(C)c(N(C)C)c1CNCC(O)COc1ccc(F)cc1 (stereo not given),-24.06%
2,CN(Cc1nc(CS(C)(=O)=O)no1)c1ccccc1,1.355%
3,COCCOC1CCN(C(C(=O)O)c2ccc3c(c2)OCO3)CC1 (stereo not given),111.3%
4,CCN1CCC(CNCc2cc(OC)ccc2OC)C1 (stereo not given),4.75%
5,COc1cc(CO)ccc1OCc1nc(C2CC2)no1,5.46%
6,O=C(c1ccncc1)N1CCCN(Cc2nnc(C3CC3)o2)CC1,-12.73%
7,O=C(c1ccco1)N(CC(F)(F)F)C1CCOCC1,-3.164%
8,O=C(C1=CC2(CCNCC2)c2ccccc21)N1CCCC1,-0.6834%
9,COc1ccc(OC)c(C2CCN(c3ccc4cc[nH]c4n3)C2)c1 (stereo not given),5.101%
10,COc1cccc(CNC(=O)C(C)n2ccnc2C(C)C)c1OC (stereo not given),-21%
11,Cc1nn(C(C)(C)C)c(=O)n1CC(=O)NCC(F)(F)F,1.676%
12,Cc1csc(C2CCCCN2C(=O)c2cc(C3CC3)[nH]n2)n1 (stereo not given),105.1%
13,CCCN1CCC(NCc2ccncc2)CC1,12.05%
14,FC(F)(F)c1cc(C2CCNCC2)nc(-c2ccsc2)n1,147.1%
15,COc1ccc(-c2c(C)nn3c(=N)c(C#N)n[nH]c23)cc1,88.05%
16,Cc1nn(CC(=O)NCC2(C(N)=O)CCOCC2)c(C)c1Cl,113.9%
17,O=C(N1CCCC1)N1CCN(Cc2cccnc2)c2ncccc2C1.O=C(O)C(F)(F)F.O=C(O)C(F)(F)F,101.8%
18,CCN(CC)C(=O)c1cc(Br)cc(S(=O)(=O)N2CCOCC2)c1F,-12.93%
19,O=C(NCc1ccc(CN2CCCCC2)cc1)Nc1cccnc1,-23.63%
20,O=C(Cc1ccc2c(c1)OCC2)Nc1nc[nH]n1,104.4%
21,O=C1Nc2ccccc2C12CCCN(Cc1ccc3c(c1)OCCO3)C2 (stereo not given),-17.7%
22,COc1cccc(NC(=O)NCC(C)(O)CCSC)c1OC (stereo not given),-0.9088%
23,c1ccc(COC[C@@H]2CC[C@H]3[C@H](CCN3c3ncccn3)O2)nc1,-9.448%
24,Cn1cc(C(=O)N2CCCC(c3ccncc3)C2)cn1 (stereo not given),78.37%
25,CN(CCCc1cnn(C)c1)c1nccc(-c2cc(C(=O)O)ccn2)n1,108.4%

row,Structure (SMILES),Percent Effect
1,Cc1ccc(C)c(NC(=O)N2CCC3(CC2)NC(=O)CC3C(=O)O)c1 (stereo not given),-4.672%
2,CCc1nccn1C1CCCN(C(=O)c2ccc(N(C)C)nn2)C1 (stereo not given),8.431%
3,C[C@H](N)C(=O)N1CCC(c2[nH]ncc2-c2ccccc2)CC1,108.2%
4,Cn1cc(C2CCCN2C(=O)CCCc2nc3ccccc3[nH]2)cn1 (stereo not given),0.1259%
5,Cn1ccnc1C1(O)CCCN(Cc2ccncc2)CC1 (stereo not given),94.34%
6,Cn1c(CCNC(=O)CC[C@@H]2CCCN3CCCC[C@H]23)n[nH]c1=O,-0.3828%
7,CC(C)N1C(=O)C[C@H]2[C@@H]1CCN2C(=O)c1ccco1,-5.125%
8,CCCN(CC1COc2ccccc2O1)C(=O)C1=NN(C)C(=O)CC1 (stereo not given),-3.876%
9,O=C1CC(c2ccc(C(=O)O)cc2)c2ncn(-c3ccc(Cl)cc3)c2N1 (stereo not given),-3.148%
10,COC(=O)CCCC(=O)N1CCCCC1c1ccc(F)cc1 (stereo not given),-3.374%
11,COc1cc(C)ccc1OCCN1CC[C@@]2(O)CCNC[C@H]2C1,28.12%
12,CC(Nc1nc2c(cnn2C)c(=O)[nH]1)c1ccc(F)cc1 (stereo not given),-20.73%
13,c1csc(-c2noc(CN3CCc4cncnc4C3)n2)c1,93.12%
14,O=C(c1c[nH]c(=O)[nH]c1=O)N1CCCC(c2cnccn2)C1 (stereo not given),111.3%
15,CCc1nccn1CCC(=O)N1CCCC1c1cncc(NC)n1 (stereo not given),72.9%
16,Cc1cc(NCC2CCCO2)cc(=O)n1C (stereo not given),135.4%
17,O=C(NCCNC(=O)C1CCN(c2ncccn2)CC1)c1ccoc1,-1.676%
18,CO[C@@H]1CCN(S(=O)(=O)c2cn(C)cn2)[C@H]1Cc1cnn(C)c1.O=C(O)C(F)(F)F,2.669%
19,CCCc1cc(C(=O)NC(c2ccccc2)c2n[nH]c(C)n2)[nH]n1 (stereo not given),3.333%
20,CCn1nc(C)c2nc(C(C)C)nc(NCCOC)c21,-9.329%
21,COCC1CCCN(c2cncc(OCc3ccccc3)n2)C1 (stereo not given),88.62%
22,COc1ccnc(CNc2nc(C)nc3ccsc23)c1,-33.44%
23,Cc1ccc(CNCCC(O)(c2nccn2C)C(F)(F)F)o1 (stereo not given),-16.77%
24,CNC(=O)c1ccc(OC2CCN(S(C)(=O)=O)CC2)c(Cl)c1,-16.21%
25,COCC[C@]1(O)CCN(C(=O)CCc2cnn(C)c2)C[C@H]1C,4.52%

row,Structure (SMILES),Percent Effect
1,Cc1[nH]ncc1CCCNC(=O)Nc1ccc(C#N)cc1,-18.53%
2,CCN(Cc1cccc(F)c1)Cn1nc(C)c2c(C)onc2c1=O,123.6%
3,N[C@H]1CN(C(=O)c2ccccc2OCCc2ccccc2)C[C@@H]1C1CC1,18.87%
4,COCCC(C)NC(=O)N1CCSC(C)(C)C1 (stereo not given),-17.32%
5,Cc1csc(N2CCN(CC(=O)Nc3c(C)n[nH]c3C)CC2C)n1 (stereo not given),7.256%
6,CN(Cc1cccc(C#N)c1)S(=O)(=O)N1CCOCC1,12.93%
7,CC(NCc1ccccn1)c1ccc(N2CCN(C)CC2)c(F)c1 (stereo not given),-5.411%
8,CCC(NC(=O)NCc1cc(Cl)ccc1OC)c1noc(C)n1 (stereo not given),-1.249%
9,CCS(=O)(=O)NCCNc1cc(-n2cccc2)ncn1,9.537%
10,Cc1ccsc1C(=O)N1CCc2ncc(Cn3cccn3)n2CC1,-18.82%
11,Cc1ccc(NC(=O)Nc2cnc(N3CCN(C)CC3)nc2)cc1,130.1%
12,CC(C)C1CN(c2cnccn2)CCC(=O)N1Cc1ccc(F)cc1 (stereo not given),-0.3567%
13,CNC(=O)CC1CCN(C(=O)NCc2coc3ccccc23)CC1,-8.978%
14,O=c1cc(-c2ccncc2)nc(-c2ccc(CN3CC[C@@H](O)C3)cc2)[nH]1,1.525%
15,O=C(CN1CCc2[nH]c3ccccc3c2C1)NCc1ccco1,-4.019%
16,CCN1CCC2(C=C(C(=O)N(C)C)c3ccccc32)CC1.O=C(O)C(F)(F)F,130.6%
17,O=C(COc1ccc2cccnc2c1)N1CCN[C@H]2CS(=O)(=O)C[C@H]21,2.711%
18,CC(C)C1CN(c2ncccn2)CCC(=O)N1CC1CC1 (stereo not given),-33.18%
19,Cc1nn(C)cc1C(=O)N1CCCn2nc(CN3CC[C@H](F)C3)cc2C1,10.52%
20,CCCc1cncnc1N1CCC(NCc2ccncc2)CC1,5.564%
21,CCc1ccc(CN2CCN(C(=O)C(C)C)[C@@H]3CS(=O)(=O)C[C@@H]32)cc1,-2.722%
22,Cc1ncsc1CCN(C)C(=O)CN1C(=O)OC[C@@H]1c1ccccc1,-3.352%
23,CCCN1CC2(CCN(C)CC2)CC1C(=O)NCCn1cccn1 (stereo not given),6.399%
24,CNC(=O)C1CCCN(C(=O)c2ccccc2-n2cc(CN)cn2)C1 (stereo not given),111.9%
25,CCc1nc(CCNC(=O)C2CCOC2)sc1C (stereo not given),-3.855%
